Here are results for 16 compounds from PubChem BioAssay (NCATS).

Where “and” joins values, the source holds several entries; their conditions need not be identical. Identical values can stand only once. Inconclusive results are not listed. A call without a number means that no potency is given here. Calls of active or inactive are those of the source. The call rests on the fitted dose curve.

Test [1] is described as follows: Cytotoxicity counterscreen for inhibitors of SARS-CoV-2 cell entry (AID 1645845). Further: nearly all actives have a fitted effect of over 50% in size. In outline: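 48 h compound treatment (after 1 h preincubation), HEK293-ACE2 cells, 37 C/5% CO2; ATP luminescence endpoint; normalized to cell wells and media blanks.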
Test [2] can be described thus: Primary qHTS to identify inhibitors of SARS-CoV-2 cell entry (AID 1645846). Further: nearly all actives have a fitted effect of over 45% in size. The settings on record: activity change, negative = inhibition: at 57.1 µM (top of the series) unless noted. In outline:
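HEK293 cells stably expressing human ACE2, pre-treated 1 h with compound, then infected with MLV particles pseudotyped with Wuhan-Hu-1 spike (C-terminal 19-aa truncation). Luciferase luminescence after 48 h at 37 °C, normalised to spike PP and bald PP.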
(In qHTS, concentration-response curves come from the screen itself.)

As to `CC(CCc1ccc(O)cc1)NCCc1ccc(O)c(O)c1` (configuration not stated), the Potency entry in test [1] was “inactive”. In addition, the activity change, negative = inhibition in test [2] is -37.3%.

Turning to `CC(C(=O)O)c1ccc(/C=C2\CCCCC2=O)cc1` (configuration not stated), the Potency result in test [1] and in test [2] was “inactive” throughout.

For the compound `CNC[C@H](O)[C@@H](O)[C@H](O)[C@H](O)CO`, in test [1], the Potency entry was “inactive”. For the same compound, the activity change, negative = inhibition in test [2] is -19.7%.

For the compound `CN1CCN2c3ncccc3Cc3ccccc3C2C1` (configuration not stated), in test [1], the Potency entry was “inactive”. In test [2], the activity change, negative = inhibition is -27.6% and -19.2%.

For `CC(=O)Nc1c(I)c(NC(C)=O)c(I)c(C(=O)O)c1I`, in test [1], the Potency entry was “inactive”. Besides, in test [2], the activity change, negative = inhibition is -1.67%.

As for `COC(=O)CCCCC(CCSS/C(CCO)=C(\C)N(C=O)Cc1cnc(C)nc1N)SC(C)=O` (configuration not stated), the Potency result in test [1] and in test [2] was “inactive” in each case.

In the case of `O=C(CCBr)N1CCN(C(=O)CCBr)CC1`, the Potency result in test [1] and in test [2] was “inactive” each time.

In the case of `CC(C)(C)NC[C@H](O)COc1nsnc1N1CCOCC1`, in test [1], the Potency result was “inactive”. The activity change, negative = inhibition in test [2] was -5.6%.

As for `CCOC(=O)C1=C(C)NC(C)=C(C(=O)OC)C1c1cccc([N+](=O)[O-])c1` (configuration not stated), the Potency result in test [1] and in test [2] was “inactive” in each case.

For `OCCc1ccccc1`, the Potency result in test [1] and in test [2] was “inactive” in each case.

Regarding `CC1CCc2c(N3CCC(O)CC3)c(F)cc3c(=O)c(C(=O)O)cn1c23` (configuration not stated), the Potency entry in test [1] and in test [2] was “inactive” throughout.

Take `CC(C)NCC(O)c1ccc(NS(C)(=O)=O)cc1` (configuration not stated): the Potency entry in test [1] was “inactive”. In test [2], the activity change, negative = inhibition was -13.1% and -25%.

Consider `CCC1=C(C)CN(C(=O)NCCc2ccc(S(=O)(=O)NC(=O)NC3CCC(C)CC3)cc2)C1=O` (configuration not stated), for which the Potency result in test [1] and in test [2] was “inactive” in each case.

For `Nc1nc(/C(=C/CC(=O)O)C(=O)N[C@@H]2C(=O)N3C(C(=O)O)=CCS[C@H]23)cs1`, the Potency entry in test [1] is “inactive”. Also, the activity change, negative = inhibition in test [2] is -21.3%.

With `CC(C)CN(C[C@@H](OP(=O)(O)O)[C@H](Cc1ccccc1)NC(=O)O[C@H]1CCOC1)S(=O)(=O)c1ccc(N)cc1`, the Potency result in test [1] was “inactive”. In addition, in test [2], the activity change, negative = inhibition is -18.7%.

For the compound `NC(=O)c1ncn([C@@H]2O[C@H](CO)[C@@H](O)[C@H]2O)c1O`, the Potency entry in test [1] and in test [2] was “inactive” in each case.
